From PubChem BioAssay come the findings set out here.

Structures are written as SMILES. The source made the active and inactive calls.

For one assay, the target named is Albumin (Bos taurus) (UniProt P02769). Description: compounds binding labelled BSA control protein – biochemical, small-molecule microarray, Alexa647 label, 635/667 nm fluorescence, artefact control for SMM control protein annotation, profiling panel (AID 1118).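 Also: score merges 667 nm emission intensity and signal-to-noise per printed compound spot.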 To be noted: BSA-A647 binding, fluorescence 635 nm, higher = more signal.
Assay [1] is described as follows: probe aXIP binding to arrayed compounds – biochemical, NeuroSMM set, 635/667 nm fluorescence, primary screen (AID 1119).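 Also: probe is the protein aXip251-270 applied at 1 µg/mL to compound-printed slides; binding of probe to printed compounds measured as 667 nm fluorescence plus signal to noise.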 To be noted: small-molecule microarray, higher = more signal, called active from +8 up or from −8 down.
A short description of assay [2]: probe aNOTCH3 binding on compound microarray – biochemical, small-molecule microarray, 635/667 nm fluorescence, primary screen (AID 1120).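 Also: probe is a biotin-tagged antibody raised against NOTCH3 rather than NOTCH3 protein; score merges spot fluorescence near 667 nm with spot signal to noise.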 The following applies: higher = more signal.
A short description of assay [3]: probe aNOTCH2 binding on compound microarray – biochemical, small-molecule microarray, 635/667 nm fluorescence, primary screen (AID 1121).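 Also: score merges feature fluorescence read at 667 nm with its signal to noise.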 To be noted: higher = more signal.
For assay [4], the target named is Carbonic anhydrase 2 (Homo sapiens) (UniProt P00918). Description: compounds binding carbonic anhydrase 2 – biochemical, small-molecule microarray, Alexa647-labelled CAII, profiling panel (AID 1122). The following applies: CAII-A647 binding fluorescence, higher = more signal.
Assay [5] in a line: COS7 lysate on small-molecule microarray, probe aHis, 635 nm (AID 1123).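 Also: z-score combines 667nm fluorescence intensity with signal-to-noise per printed compound spot.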 The following applies: COS7 cell lysate, fluorescence, higher = more signal.
Assay [6] is described as follows: probe aLAP1 signal on lysate-treated microarray – cell lysate, small-molecule microarray, COS7 lysate, primary screen (AID 1124).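 Also: lysate comes from COS7 cells expressing LAP1 and is applied at 0.3 µg/mL; score merges spot fluorescence near 667 nm with signal-to-noise over triplicate slides.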 The following applies: probe aLAP1, fluorescence, higher = more signal.
For another assay, the system named is Sam68 (KHDRBS1). Description: compounds binding KHDRBS1 protein – biochemical, small-molecule microarray, 635 nm fluorescence, primary screen (AID 1125).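 Also: score merges 667 nm channel intensity with signal to noise over triplicate slides.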 The following applies: higher = more signal.
For assay [7], the system named is Chordin-like protein 2 (CHRDL2). Description: compounds binding chordin-like 2 – biochemical, small-molecule microarray, 635 nm fluorescence, primary screen (AID 1126).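 Also: printed compound slides probed with Chrdl2 protein at 4 µg/mL for 1 h at 4 C; score merges 667 nm emission intensity with signal to noise over three replicate slides.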 To be noted: fluorescence 635 nm, higher = more signal.
The target in assay [8] is Concanavalin-A (Canavalia ensiformis) (UniProt P02866). Description: compounds binding concanavalin A lectin – biochemical, small-molecule microarray, Alexa647 label, 635 nm, artefact control for SMM control protein annotation, primary screen (AID 1127).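 Also: z combines 667 nm emission intensity with signal-to-noise across three replicate slides.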 The following applies: ConA-A647 binding fluorescence, higher = more signal.
The nature of assay [9]: compounds binding Alexa647 anti-His antibody – biochemical, small-molecule microarray, 635 nm fluorescence, artefact control for SMM control protein annotation, primary screen (AID 1128).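 Also: score merges feature fluorescence with signal-to-noise for each printed compound spot.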 The following applies: higher = more signal.
Assay [10] relates to Human papillomavirus type 1a E7 protein (residues 1-88). Description: HPV1a E7 small-molecule binders, primary screen, biochemical, small-molecule microarray, residues 1-88, 635 nm (AID 1129). To be noted: small-molecule microarray binding, fluorescence 635 nm; higher = more signal.
Assay [11] concerns the target Focal adhesion kinase 1 (Homo sapiens) (UniProt Q05397). Description: PTK2 protein binding on printed compound slides – biochemical, small-molecule microarray, 635/667 nm fluorescence, BSA, DTT, primary screen (AID 1130).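 Also: composite of spot emission at 667 nm and signal to noise over triplicate slides.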 To be noted: 635 nm fluorescence, higher = more signal.
Assay [12] has as its system Fibrinogen (Alexa647-labelled). Description: Alexa647-fibrinogen binding to printed small molecules – biochemical, small-molecule microarray, 635/667 nm fluorescence, artefact control for SMM control-protein annotation, profiling panel (AID 1131).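 Also: z-score merges 667 nm fluorescence with per-spot signal-to-noise over triplicate slides.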 The following applies: fibrinogen-A647 binding fluorescence, higher = more signal.
Assay [13] deals with Follistatin (Homo sapiens) (UniProt P19883). Description: FST protein binding to printed compounds – biochemical, small-molecule microarray, 635/667 nm fluorescence, primary screen (AID 1132). The following applies: 635 nm fluorescence, higher = more signal.
Assay [14] deals with Fibroblast growth factor 2 (Homo sapiens) (UniProt P09038). Description: basic fibroblast growth factor binding to printed compounds – biochemical, small-molecule microarray, 635/667 nm fluorescence, primary screen (AID 1133). To be noted: FGF2, fluorescence 635/667, higher = more signal.
Assay [15] in a line: JC-1 mitochondrial potential readout, lung cancer cells – cell-based, A549, JC-1 fluorescence, basal, 24 h, 100 nL, profiling panel (AID 1138).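 Also: A549 lung adenocarcinoma cells under basal conditions with no added stimulus; test concentration not given here.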 To be noted: higher = more signal.
The next assay relates to Lefty1. Description: Lefty1 protein binding to printed compounds – biochemical, small-molecule microarray, 635/667 nm fluorescence, primary screen (AID 1139). The following applies: fluorescence 635/667, higher = more signal.
Assay [16] relates to wheat germ agglutinin (Triticum aestivum), Alexa647-labelled. Description: Alexa647-WGA lectin binding to printed small molecules – biochemical, small-molecule microarray, 635/667 nm fluorescence, artefact control for SMM control-protein annotation, profiling panel (AID 1140).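 Also: score merges 667 nm feature emission with signal to noise over triplicate slides.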 The following applies: WGA-A647 binding, 635 nm fluorescence, higher = more signal.
The target of assay [17] is Luciferin 4-monooxygenase (Photinus pyralis) (UniProt P08659). Description: inhibition of purified Photinus pyralis luciferase – biochemical, luminescence, purified enzyme, 2006 set, primary screen (AID 1141).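 Also: cell-free assay with purified firefly luciferase at 100 ng per well in PBS; test concentration not given here.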 To be noted: purified firefly luciferase, SteadyGlo luminescence, 30 min; higher = more signal, called active from +8 up or from −8 down.
Sequence of Luciferin 4-monooxygenase (Photinus pyralis) (P08659 whole entry, looked up): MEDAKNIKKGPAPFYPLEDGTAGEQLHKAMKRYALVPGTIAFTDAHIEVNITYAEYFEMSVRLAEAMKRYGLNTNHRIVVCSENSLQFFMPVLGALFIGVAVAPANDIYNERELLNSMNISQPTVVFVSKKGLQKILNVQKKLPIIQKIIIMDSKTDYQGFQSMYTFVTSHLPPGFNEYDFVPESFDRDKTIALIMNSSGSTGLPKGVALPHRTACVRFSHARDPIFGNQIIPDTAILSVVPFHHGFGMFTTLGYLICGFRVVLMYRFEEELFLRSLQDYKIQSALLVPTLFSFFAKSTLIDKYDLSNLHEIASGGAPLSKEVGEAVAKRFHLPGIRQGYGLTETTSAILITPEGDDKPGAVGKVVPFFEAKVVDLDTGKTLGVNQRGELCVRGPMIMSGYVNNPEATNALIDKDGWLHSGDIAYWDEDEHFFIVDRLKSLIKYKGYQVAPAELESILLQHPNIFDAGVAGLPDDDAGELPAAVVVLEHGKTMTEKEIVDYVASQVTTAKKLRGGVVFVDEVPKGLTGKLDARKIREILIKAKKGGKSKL

Sequence of Fibroblast growth factor 2 (Homo sapiens) (P09038 whole entry, looked up): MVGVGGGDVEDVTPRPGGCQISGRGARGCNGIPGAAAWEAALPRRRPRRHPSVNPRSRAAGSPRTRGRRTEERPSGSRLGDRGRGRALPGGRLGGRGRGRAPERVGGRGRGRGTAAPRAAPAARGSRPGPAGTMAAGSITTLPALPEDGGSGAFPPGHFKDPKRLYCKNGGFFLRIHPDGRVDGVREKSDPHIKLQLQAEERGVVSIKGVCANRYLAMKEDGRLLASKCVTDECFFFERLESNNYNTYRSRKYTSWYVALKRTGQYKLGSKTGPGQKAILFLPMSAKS
Sequence of Follistatin (Homo sapiens) (P19883 whole entry, looked up): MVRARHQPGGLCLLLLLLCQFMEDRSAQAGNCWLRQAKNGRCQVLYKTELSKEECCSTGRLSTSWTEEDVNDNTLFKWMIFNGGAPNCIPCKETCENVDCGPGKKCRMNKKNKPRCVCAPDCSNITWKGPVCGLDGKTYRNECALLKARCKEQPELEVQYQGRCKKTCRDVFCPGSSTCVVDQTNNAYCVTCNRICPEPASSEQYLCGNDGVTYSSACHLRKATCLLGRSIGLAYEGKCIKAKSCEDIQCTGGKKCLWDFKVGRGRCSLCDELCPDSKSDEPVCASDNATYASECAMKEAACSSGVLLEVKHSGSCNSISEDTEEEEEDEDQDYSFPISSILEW
Sequence of Albumin (Bos taurus) (P02769 whole entry, looked up): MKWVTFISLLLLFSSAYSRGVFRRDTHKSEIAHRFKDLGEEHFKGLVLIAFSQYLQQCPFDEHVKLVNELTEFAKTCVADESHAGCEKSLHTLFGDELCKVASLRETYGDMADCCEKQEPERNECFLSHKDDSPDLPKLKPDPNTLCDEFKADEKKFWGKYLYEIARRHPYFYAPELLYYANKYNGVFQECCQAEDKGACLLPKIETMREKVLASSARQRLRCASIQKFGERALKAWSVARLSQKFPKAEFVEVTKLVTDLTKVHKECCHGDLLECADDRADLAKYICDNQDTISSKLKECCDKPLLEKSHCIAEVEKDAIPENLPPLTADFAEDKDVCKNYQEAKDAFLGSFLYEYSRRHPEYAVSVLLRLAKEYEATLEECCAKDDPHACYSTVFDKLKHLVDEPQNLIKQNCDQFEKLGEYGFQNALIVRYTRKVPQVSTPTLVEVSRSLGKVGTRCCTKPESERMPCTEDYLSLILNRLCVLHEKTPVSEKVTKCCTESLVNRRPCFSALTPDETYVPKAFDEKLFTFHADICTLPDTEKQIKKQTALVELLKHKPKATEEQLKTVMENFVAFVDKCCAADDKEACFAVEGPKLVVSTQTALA
Sequence of Concanavalin-A (Canavalia ensiformis) (P02866 whole entry, looked up): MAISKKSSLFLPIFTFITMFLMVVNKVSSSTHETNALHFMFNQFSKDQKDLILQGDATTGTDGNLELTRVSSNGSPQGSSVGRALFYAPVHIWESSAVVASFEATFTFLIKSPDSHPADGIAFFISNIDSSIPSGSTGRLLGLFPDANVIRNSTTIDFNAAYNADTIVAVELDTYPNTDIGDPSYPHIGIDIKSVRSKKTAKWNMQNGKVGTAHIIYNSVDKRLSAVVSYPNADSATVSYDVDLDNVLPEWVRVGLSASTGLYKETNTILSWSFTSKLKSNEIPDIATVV
Sequence of Focal adhesion kinase 1 (Homo sapiens) (Q05397 whole entry, looked up): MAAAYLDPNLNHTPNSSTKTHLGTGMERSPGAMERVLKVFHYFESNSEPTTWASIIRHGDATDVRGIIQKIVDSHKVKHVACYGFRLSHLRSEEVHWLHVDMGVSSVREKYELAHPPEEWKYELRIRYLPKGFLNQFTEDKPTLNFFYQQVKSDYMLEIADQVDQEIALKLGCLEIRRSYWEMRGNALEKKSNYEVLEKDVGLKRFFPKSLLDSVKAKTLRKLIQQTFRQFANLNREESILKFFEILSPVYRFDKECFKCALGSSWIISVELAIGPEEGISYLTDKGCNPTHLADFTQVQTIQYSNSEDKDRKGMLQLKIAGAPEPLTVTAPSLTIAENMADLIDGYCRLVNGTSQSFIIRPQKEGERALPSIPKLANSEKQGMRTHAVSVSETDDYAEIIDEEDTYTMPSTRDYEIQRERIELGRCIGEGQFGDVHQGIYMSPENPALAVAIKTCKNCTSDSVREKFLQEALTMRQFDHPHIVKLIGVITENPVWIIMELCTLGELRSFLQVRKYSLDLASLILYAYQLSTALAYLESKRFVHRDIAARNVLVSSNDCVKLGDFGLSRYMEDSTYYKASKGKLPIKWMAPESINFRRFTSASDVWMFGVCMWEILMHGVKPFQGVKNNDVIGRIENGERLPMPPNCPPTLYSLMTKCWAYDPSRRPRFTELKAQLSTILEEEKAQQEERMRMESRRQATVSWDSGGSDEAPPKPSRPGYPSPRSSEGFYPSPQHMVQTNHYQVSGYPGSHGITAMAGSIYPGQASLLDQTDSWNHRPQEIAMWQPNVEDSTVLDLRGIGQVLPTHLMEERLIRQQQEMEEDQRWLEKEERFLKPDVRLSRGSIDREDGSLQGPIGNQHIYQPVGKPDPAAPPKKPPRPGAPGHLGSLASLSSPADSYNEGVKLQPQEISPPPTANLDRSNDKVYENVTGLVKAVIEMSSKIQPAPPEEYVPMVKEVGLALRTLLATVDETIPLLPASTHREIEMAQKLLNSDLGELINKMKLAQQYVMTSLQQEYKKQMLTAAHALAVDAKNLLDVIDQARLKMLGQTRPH

With `C=C(C)[C@@H]1CC=C(C(O)C2C=CC3C(=O)N(C)C(=O)C3N2Nc2ccc([N+](=O)[O-])cc2[N+](=O)[O-])CC1` (stereo not given in full), the composite z-score came to 0.689 in the assay with Albumin (Bos taurus); 0.407 in assay [2]; 0.158 in assay [3]; 0.583 in [4]; 2.5 in [5]; 0.005 in [6]. The composite z-score is 1.29 in the assay with Sam68 (KHDRBS1); 0.722 in assay [7]; 1.14 in assay [8]; 0.607 in [9]; 1.27 in [10]; 0.512 in assay [11]. Moreover, the composite z-score is 1 in [12]; 1.24 in assay [13]; -0.0675 in assay [14]; 0.424 in the assay on Lefty1; 0.799 in assay [16]. For the same compound, in assay [1], the composite Z-score was -0.37 (inactive). The values for the z-score in assay [15] and in [17] were 1.88 and 0.511 (inactive), respectively.
On to `COC(=O)C(CC#Cc1ccc2c(c1)[C@]1(C(=O)N2)[C@H](C(=O)NC[C@H](O)c2ccccc2)[C@H]2C(=O)O[C@H](c3ccccc3)[C@H](c3ccccc3)N2[C@@H]1c1ccccc1OCCO)C(=O)OC`, for which the composite z-score is -0.119 in the assay with Albumin (Bos taurus); 0.0779 in assay [2]; -0.115 in assay [3]; 0.376 in [4]; 2.14 in assay [5]; 0.298 in assay [6]. Moreover, the composite z-score in the assay on Sam68 (KHDRBS1) worked out at 1.25; in assay [7] it was 0.557; in [8], 1.01; in [9], 2.68; in [10], 1.23; in assay [11] it was 0.289. For the same compound, the composite z-score in assay [12] worked out at 0.478; in assay [13], 1.25; in assay [14] it was 1.56; in the assay on Lefty1, 0.221; in assay [16], 1.09. Also, the composite Z-score in assay [1] is -0.154 (inactive). The results for the z-score in [15] and in assay [17] were -0.693 and 0.742 (inactive), respectively.
Regarding `CN(C)CCCC[C@@H]1NC(=O)[C@@H]2C[C@H](C(=O)NCCCCCCNC(=O)CS)[C@H](c3ccc(O)cc3)N2C1=O`, the composite z-score was -0.868 with Albumin (Bos taurus); -0.0682 in [2]; -0.112 in assay [3]; 0.538 in [4]; 1.06 in assay [5]; 0.338 in assay [6]. Moreover, the composite z-score was found to be 0.952 with Sam68 (KHDRBS1); 1.15 in assay [7]; 1.08 in assay [8]; 2.26 in [9]; 0.91 in [10]; 0.335 in [11]. In addition, the composite z-score in [12] was 0.767; in [13], 1.31; in assay [14], 1.87; with Lefty1, 1.38; in assay [16], -0.204. Also, the composite Z-score in assay [1] was 0.0804 (inactive). Further, the z-score in [15] was -0.15; in assay [17], -0.25 (inactive).
Regarding `C[N+](C)(C)CCCC[C@@H]1NC(=O)[C@H]2C[C@@H](C(=O)NCCCCCNC(=O)CS)[C@@H](c3cccc(OCCO)c3)N2C1=O`, the composite z-score in the assay with Albumin (Bos taurus) was 0.479; in [2], -0.0881; in assay [3] it was -0.115; in assay [4], 0.69; in [5] it was 1.63; in [6], 0.985. Besides, the composite z-score in the assay on Sam68 (KHDRBS1) amounted to 0.165; in assay [7], 0.245; in assay [8], 0.896; in assay [9], 1.38; in assay [10], 0.518; in assay [11] it was 0.247. Besides, the composite z-score in assay [12] is 0.821; in assay [13] it was 0.78; in [14], 0.549; in the assay on Lefty1, -0.383; in assay [16], 0.343. Moreover, the composite Z-score in assay [1] was 0.518 (inactive). For the same compound, the z-score in [15] is 0.299; in [17] it was -1.09 (inactive).
Turning to `C=CCC(OC(C)=O)[C@@H]1[C@@H](N(Cc2cccc3ccccc23)C(=O)c2ccc(-c3ccccc3)cc2)c2cc(OCCCO)ccc2N1C(=O)Cc1ccc2ccccc2c1` (stereo not given in full), the composite z-score was 0.364 with Albumin (Bos taurus); 0.0276 in assay [2]; -0.0809 in [3]; 0.268 in assay [4]; 0.376 in assay [5]; 0.0109 in assay [6]. Besides, the composite z-score is -0.518 in the assay on Sam68 (KHDRBS1); 0.0624 in assay [7]; -0.214 in [8]; 0.203 in [9]; 0.0951 in assay [10]; -0.166 in [11]. In addition, the composite z-score was -0.052 in [12]; 0.592 in assay [13]; 0.0824 in assay [14]; -0.415 in the assay on Lefty1; -0.194 in assay [16]. Moreover, in assay [1], the composite Z-score was -0.902 (inactive). The z-score in [15] is 0.412; in assay [17], 0.223 (inactive).
